The record followed here is PubChem BioAssay (NCI).

Test systems include NCI-H23 lung; NCI-H226 lung; NCI-H322M lung; HOP-62 NSCLC; NCI-H460 lung; HOP-92 NSCLC; A549/ATCC NSCLC; 786-0 renal; COLO 205 colon; NCI-H522 lung.
Assay in all cases: NCI-60 one-dose screen, 48 h (100 = growth as untreated, 0 = no growth, -100 = all killed)
What all share (conditions): 10 µM unless noted

This is part of a sample that, as a whole, favours compounds with a hit. Of some 83,000 tested, about 20% had one in any assay.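 Method: cells in 96-well plates; compound added at one concentration; 48 h incubation; percent growth measured; values under 10 scored active.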 Unmarked numbers belong to inactive results. Activity calls are given as the source filed them.

With `O=C1c2ccccc2CCC12OC2c1cn(-c2ccccc2)nc1-c1ccc(Cl)cc1` (stereo unspecified), the growth is 103% in the assay with NCI-H23 lung; 75.1% with NCI-H226 lung; 99.6% in the assay on NCI-H322M lung; 108% in the assay on HOP-62 NSCLC; 58.9% in the assay on NCI-H460 lung; 40.5% in the assay on HOP-92 NSCLC. Further, the growth with A549/ATCC NSCLC was 92.7%; with 786-0 renal it was 115%; in the assay with COLO 205 colon, 93.9%.

As for `CC(C)(C)c1cc(/C=N/NC(=O)c2ccccc2NC(=O)c2cccs2)c(O)c(C(C)(C)C)c1`, the growth is 48.6% with NCI-H23 lung; 55.1% in the assay on NCI-H226 lung; 39.1% with NCI-H322M lung; 20.7% in the assay with HOP-62 NSCLC; -11% (active) in the assay with NCI-H460 lung; 75.4% in the assay with HOP-92 NSCLC. The growth in the assay with A549/ATCC NSCLC was 12.8%; in the assay with 786-0 renal, 18.4%; in the assay with COLO 205 colon, 4.49% (active).

Regarding `COc1cc2nc(-c3ccc(Cl)cc3)cc(OCCCN3CCC(O)CC3)c2cc1OC`, the growth is 76.1% in the assay with NCI-H23 lung; 3.82% (active) in the assay on NCI-H226 lung; 58.3% in the assay on NCI-H322M lung; 63.2% in the assay with HOP-62 NSCLC; 23.8% in the assay with NCI-H460 lung; 38.1% in the assay with HOP-92 NSCLC. Also, the growth in the assay with A549/ATCC NSCLC is 34.9%; in the assay with 786-0 renal, 75.2%; in the assay with COLO 205 colon it was 23.8%.

Take `N#CC1=C(N)Oc2c(ccc3ccccc23)C1c1ccccc1Cl` (stereo unspecified): the growth with NCI-H23 lung was 30.9%; in the assay on NCI-H226 lung, 69.3%; in the assay with NCI-H322M lung, 54.7%; in the assay on HOP-62 NSCLC, 49.9%; with NCI-H460 lung it was 5.27% (active); in the assay on HOP-92 NSCLC, 80.6%. Moreover, the growth in the assay on A549/ATCC NSCLC was 22.4%; in the assay with 786-0 renal, 27.7%; in the assay with COLO 205 colon, -1.64% (active).

As to `COc1cc(/C=N/O)nc(-c2ccccn2)c1`, the growth with NCI-H23 lung is 19.9%; in the assay on NCI-H226 lung, 11.7%; in the assay on NCI-H322M lung, 23.9%; with HOP-62 NSCLC it was 23.9%; in the assay on NCI-H460 lung, 5.13% (active); in the assay with HOP-92 NSCLC it was 54.4%. In addition, the growth with A549/ATCC NSCLC is 14.8%; with 786-0 renal, 17.5%; in the assay on COLO 205 colon, 10.7%.

Consider `O=C(Nc1ccccc1)Nc1ccc2cc3ccc(NC(=O)Nc4ccccc4)cc3nc2c1`, for which the growth with NCI-H23 lung was 23.7%; with NCI-H226 lung, 91%; in the assay with NCI-H322M lung, 61.6%; in the assay on HOP-62 NSCLC it was 46.1%; in the assay with NCI-H460 lung it was 92.6%; in the assay with HOP-92 NSCLC, 87.6%. Also, the growth is 101% in the assay with A549/ATCC NSCLC, 25.7% with 786-0 renal and 3.12% (active) in the assay with COLO 205 colon.

Turning to `CC/C(=C\c1ccc(OC)cc1)C(=O)c1ccc(OC)cc1`, the growth was 86.4% in the assay with NCI-H23 lung; 93.7% in the assay on NCI-H226 lung; 92.5% with NCI-H322M lung; 86.8% in the assay with HOP-62 NSCLC; 102% with NCI-H460 lung; 85.2% in the assay with HOP-92 NSCLC. The results for the growth with A549/ATCC NSCLC, in the assay with 786-0 renal and with COLO 205 colon were 123%, 97.3% and 121%, respectively.

With `CC1(C)CC(O)CCCCCCOc2c(CN)cccc2NC(=O)c2nc(cnc2N)-c2ccc(cc2)S1(=O)=O` (stereo unspecified), the growth was 28% in the assay on NCI-H23 lung; 48.6% in the assay on NCI-H226 lung; 44.4% with NCI-H322M lung; 44.7% with HOP-62 NSCLC; -30.2% (active) in the assay with NCI-H460 lung; 115% with HOP-92 NSCLC. The growth is 27.9% in the assay on A549/ATCC NSCLC, -15.4% (active) in the assay with 786-0 renal and 22.9% with COLO 205 colon.

As to `COc1ccc2c(c1)oc1c(C)c3c(c(C)c12)C(=O)N(CCN1CCOCC1)C3=O`, the growth with NCI-H23 lung is 101%; in the assay on NCI-H226 lung, 96.4%; in the assay with NCI-H322M lung it was 90.9%; in the assay with HOP-62 NSCLC, 101%; in the assay on NCI-H460 lung, 101%; with HOP-92 NSCLC it was 106%. The growth was 90.8% in the assay on A549/ATCC NSCLC, 102% in the assay on 786-0 renal and 109% in the assay with COLO 205 colon.

As for `N#CC1=C(N)Oc2c(cnn2-c2ccc([N+](=O)[O-])cc2[N+](=O)[O-])C1c1ccccc1` (stereo unspecified), the growth in the assay with NCI-H23 lung is 104%; in the assay on NCI-H226 lung it was 97%; in the assay with NCI-H322M lung, 97.7%; in the assay with HOP-62 NSCLC, 98.3%; in the assay with NCI-H460 lung, 103%; with HOP-92 NSCLC, 75.6%. Also, the values for the growth with A549/ATCC NSCLC, in the assay with 786-0 renal and in the assay on COLO 205 colon were 103%, 114% and 111%, respectively.

On to `COc1cc(CC(=O)c2ccc(O)c(OC)c2)ccc1O`, for which the growth in the assay with NCI-H23 lung is 103%; with NCI-H226 lung, 81.9%; with NCI-H322M lung, 89.6%; in the assay on HOP-62 NSCLC it was 91.4%; in the assay with NCI-H460 lung it was 100%; in the assay with HOP-92 NSCLC, 84.5%. Moreover, the figures for the growth in the assay on A549/ATCC NSCLC, in the assay on 786-0 renal and in the assay with COLO 205 colon were 79.5%, 104% and 107%, respectively.

Turning to `COc1ccc(C(=O)Nc2cccc(C3CCc4c(cc(OC)c(OC)c4OC)O3)c2)cc1` (stereo unspecified), the growth with NCI-H23 lung is 58.9%; with NCI-H226 lung, 30.1%; with NCI-H322M lung it was 75.9%; with HOP-62 NSCLC, 39.8%; in the assay with NCI-H460 lung it was 25.7%; with HOP-92 NSCLC, 61.3%. In addition, the growth in the assay with A549/ATCC NSCLC was 43.4%; in the assay on 786-0 renal, 68.7%; in the assay on COLO 205 colon, 67.9%.

On to `CN1C(N2CCN(S(=O)(=O)c3ccccc3)CC2)=NS(=O)(=O)c2ccccc21`, for which the growth with NCI-H23 lung was 98.2%; with NCI-H226 lung it was 112%; with HOP-62 NSCLC, 89%; in the assay on NCI-H460 lung it was 103%; with HOP-92 NSCLC, 86.8%; in the assay with NCI-H522 lung, 80.2%. For the same compound, the growth is 69.7% in the assay with A549/ATCC NSCLC, 99.5% in the assay with 786-0 renal and 109% in the assay on COLO 205 colon.

Take `Cc1ccc(NC(=O)c2cc(-c3nc4ccccc4s3)c(=O)n(NS(=O)(=O)c3ccc(Cl)cc3)c2N)cc1`: the growth is 102% with NCI-H23 lung; 80.6% in the assay on NCI-H226 lung; 97.8% with NCI-H322M lung; 106% in the assay with HOP-62 NSCLC; 105% in the assay with NCI-H460 lung; 103% in the assay with HOP-92 NSCLC. Also, the growth is 100% in the assay with A549/ATCC NSCLC, 101% in the assay with 786-0 renal and 114% in the assay on COLO 205 colon.
